Results reported in PubChem BioAssay (EPA / NIEHS).
Records with an inconclusive call do not appear. Calls of active or inactive are those of the source. Rule for the calls, unless noted: active = hit-call score of the fitted dose curve at least 0.9, where 1 is the maximum; inconclusive = response in the unintended direction; inactive = score below 0.9.

How the values were obtained:
[1] = ATG_TAL_CIS: Attagene CIS-FACTORIAL HepG2 Assay for human TAL Basal Promoter (AID 2282966; active = hit-call score of the fitted dose curve at least 0.9, where 1 is the maximum; inactive = score below 0.9;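 note: background control endpoint measuring basal TAL promoter reporter mRNA not a specific factor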); settings: HepG2 Attagene cis-factorial TAL promoter reporter; actives raise or lower the signal
How it was run: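 HepG2 cells were transiently transfected with promoter-driven multiplexed reporter units and dosed for 24 h. Reporter mRNA was measured by RT-PCR with capillary electrophoresis fluorescence; bidirectional fits used DMSO as baseline, serving as a background control.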

[2] = ATG_VDRE_CIS: Attagene CIS-FACTORIAL HepG2 Assay for human Vitamin D Receptor Element (VDRE) (AID 2282968; active = hit-call score of the fitted dose curve at least 0.9, where 1 is the maximum; inactive = score below 0.9); settings: HepG2 VDRE cis-reporter transcription, actives raise or lower the signal
How it was run: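 In transiently transfected HepG2 liver cells, gain or loss of reporter mRNA after 24 h exposure is scored relative to DMSO, using fluorescence detection by capillary electrophoresis of RT-PCR products.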

[3] = molecular target: Nuclear receptor subfamily 1 group I member 3 (Homo sapiens) (UniProt Q14994); assay: ATG_CAR_TRANS: Attagene TRANS-FACTORIAL HepG2 Assay for human Constitutive Androstane Receptor (CAR) (AID 2282969); settings: HepG2 Attagene TRANS-FACTORIAL CAR reporter;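 note: activators raise reporter mRNA above DMSO so AC50 marks induction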
Chain of Nuclear receptor subfamily 1 group I member 3 (Homo sapiens) (Q14994 whole entry, looked up, the tested form may be a part): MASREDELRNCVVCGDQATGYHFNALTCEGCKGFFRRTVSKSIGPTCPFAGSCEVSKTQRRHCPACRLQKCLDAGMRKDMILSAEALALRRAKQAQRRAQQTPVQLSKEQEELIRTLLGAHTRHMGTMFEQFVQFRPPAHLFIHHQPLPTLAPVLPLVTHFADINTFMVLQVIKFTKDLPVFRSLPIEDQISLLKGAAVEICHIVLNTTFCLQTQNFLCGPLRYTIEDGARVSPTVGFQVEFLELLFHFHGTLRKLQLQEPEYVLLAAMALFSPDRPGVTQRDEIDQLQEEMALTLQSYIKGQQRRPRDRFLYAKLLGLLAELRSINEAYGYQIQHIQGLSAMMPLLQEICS
How it was run: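 Readout is reporter mRNA induction, quantified by fluorescent primer extension and capillary electrophoresis after RT-PCR. Cells were HepG2 transiently carrying chimeric NR-Gal4 constructs with GAL4-UAS reporters, treated for 24 h; activity scored upward from DMSO.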

[4] = molecular target: Estrogen receptor (Homo sapiens) (UniProt P03372); assay: ATG_ERa_TRANS: Attagene TRANS-FACTORIAL HepG2 Assay for human Estrogen Receptor alpha (ERa) (AID 2282970); settings: HepG2 Attagene TRANS ERa GAL4 reporter, mRNA
Chain of Estrogen receptor (Homo sapiens) (P03372 whole entry, looked up, the tested form may be a part): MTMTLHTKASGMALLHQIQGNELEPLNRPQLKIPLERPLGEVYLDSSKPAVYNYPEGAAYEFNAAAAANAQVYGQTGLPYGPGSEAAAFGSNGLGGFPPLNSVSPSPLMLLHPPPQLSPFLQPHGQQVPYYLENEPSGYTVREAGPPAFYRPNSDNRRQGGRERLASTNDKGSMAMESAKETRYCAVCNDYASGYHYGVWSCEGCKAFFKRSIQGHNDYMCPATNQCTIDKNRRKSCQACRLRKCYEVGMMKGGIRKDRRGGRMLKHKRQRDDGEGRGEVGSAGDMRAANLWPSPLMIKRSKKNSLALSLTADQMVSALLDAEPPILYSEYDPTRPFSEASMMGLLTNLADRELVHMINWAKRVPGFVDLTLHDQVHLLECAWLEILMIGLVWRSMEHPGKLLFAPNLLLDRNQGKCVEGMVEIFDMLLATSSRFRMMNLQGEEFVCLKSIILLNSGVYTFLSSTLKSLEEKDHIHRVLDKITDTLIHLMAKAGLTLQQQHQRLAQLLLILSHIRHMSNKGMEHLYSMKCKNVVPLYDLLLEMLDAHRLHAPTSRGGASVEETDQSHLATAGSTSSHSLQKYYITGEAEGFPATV
How it was run: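 HepG2 cells transiently transfected with multiplexed GAL4-UAS reporter units; ERa activity read via exogenous chimeric NR-Gal4 protein. After 24 hour compound exposure, reporter mRNA measured by RT-PCR with 6-FAM labelling and capillary electrophoresis; gain-of-signal fitted relative to DMSO.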

[5] = molecular target: X-box-binding protein 1 (Homo sapiens) (UniProt P17861); assay: ATG_Xbp1_CIS: Attagene CIS-FACTORIAL HepG2 Assay for human X-box Binding Protein 1 (XBP1) (AID 2282972; active = hit-call score of the fitted dose curve at least 0.9, where 1 is the maximum; inactive = score below 0.9); settings: HepG2 XBP1 cis-element reporter, Attagene multiplex; actives raise or lower the signal
Chain of X-box-binding protein 1 (Homo sapiens) (P17861 whole entry, looked up): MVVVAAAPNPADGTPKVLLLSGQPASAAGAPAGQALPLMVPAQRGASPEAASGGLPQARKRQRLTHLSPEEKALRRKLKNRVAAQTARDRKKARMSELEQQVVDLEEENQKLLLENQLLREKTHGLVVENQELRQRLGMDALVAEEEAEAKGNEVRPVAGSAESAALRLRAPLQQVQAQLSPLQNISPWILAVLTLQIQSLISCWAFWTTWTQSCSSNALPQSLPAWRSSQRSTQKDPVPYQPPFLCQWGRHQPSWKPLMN
How it was run: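 HepG2 cells transiently transfected with multiple cis-element reporter units report endogenous TF activity; 24 h exposure, then reporter mRNA measured by RT-PCR, 6-FAM labelling, HpaI digestion and capillary electrophoresis. Bidirectional fitting versus DMSO.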

[6] = ATG_GAL4_TRANS: Attagene TRANS-FACTORIAL HepG2 Assay for GAL4 (Internal Marker) (AID 2282976); settings: HepG2 Attagene TRANS GAL4 internal marker reporter
How it was run: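 HepG2 cells transiently transfected with multiplexed GAL4-UAS reporter constructs were dosed for 24 h. Reporter mRNA was measured by RT-PCR, 6-FAM primer extension, HpaI digestion and capillary electrophoresis, and gain of signal was fitted relative to DMSO.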

[7] = molecular target: Glucocorticoid receptor (Homo sapiens) (UniProt P04150); assay: ATG_GR_TRANS: Attagene TRANS-FACTORIAL HepG2 Assay for human Glucocorticoid Receptor (GR) (AID 2282978); settings: HepG2 Attagene TRANS GR reporter, mRNA transcription;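 note: activators score as hits since higher reporter transcript over DMSO is fitted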
Chain of Glucocorticoid receptor (Homo sapiens) (P04150 whole entry, looked up, the tested form may be a part): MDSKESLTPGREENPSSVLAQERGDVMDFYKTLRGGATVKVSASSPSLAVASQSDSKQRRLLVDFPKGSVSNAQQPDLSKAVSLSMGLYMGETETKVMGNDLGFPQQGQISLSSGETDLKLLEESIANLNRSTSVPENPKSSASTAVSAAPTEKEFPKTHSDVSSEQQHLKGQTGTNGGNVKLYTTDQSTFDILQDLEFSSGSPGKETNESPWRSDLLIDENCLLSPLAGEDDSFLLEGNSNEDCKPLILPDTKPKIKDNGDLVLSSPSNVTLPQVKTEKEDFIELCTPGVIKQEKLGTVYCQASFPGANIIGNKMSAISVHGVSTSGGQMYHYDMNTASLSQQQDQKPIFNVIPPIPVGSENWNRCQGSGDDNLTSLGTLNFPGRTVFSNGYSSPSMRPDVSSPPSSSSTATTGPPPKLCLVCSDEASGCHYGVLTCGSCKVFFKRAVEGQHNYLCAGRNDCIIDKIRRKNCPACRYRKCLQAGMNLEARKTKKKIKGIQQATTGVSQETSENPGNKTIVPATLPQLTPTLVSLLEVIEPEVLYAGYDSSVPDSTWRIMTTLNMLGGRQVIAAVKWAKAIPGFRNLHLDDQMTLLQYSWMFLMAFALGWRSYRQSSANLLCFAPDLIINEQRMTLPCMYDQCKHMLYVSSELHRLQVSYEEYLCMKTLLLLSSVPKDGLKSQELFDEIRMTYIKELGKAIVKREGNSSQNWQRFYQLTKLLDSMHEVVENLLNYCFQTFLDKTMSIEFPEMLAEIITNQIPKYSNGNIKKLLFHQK
How it was run: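 Readout is reporter transcript from a chimeric GR-Gal4 acting on GAL4-UAS in transfected human HepG2 liver cells after 24 h exposure, quantified by RT-PCR and capillary electrophoresis. Activation fitted upward against DMSO.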

[8] = molecular target: Oxysterols receptor LXR-alpha (Homo sapiens) (UniProt Q13133); assay: ATG_LXRa_TRANS: Attagene TRANS-FACTORIAL HepG2 Assay for human Liver X Receptor alpha (LXRa) (AID 2282980); settings: HepG2 Attagene TRANS reporter, LXRa transactivation
Chain of Oxysterols receptor LXR-alpha (Homo sapiens) (Q13133 whole entry, looked up, the tested form may be a part): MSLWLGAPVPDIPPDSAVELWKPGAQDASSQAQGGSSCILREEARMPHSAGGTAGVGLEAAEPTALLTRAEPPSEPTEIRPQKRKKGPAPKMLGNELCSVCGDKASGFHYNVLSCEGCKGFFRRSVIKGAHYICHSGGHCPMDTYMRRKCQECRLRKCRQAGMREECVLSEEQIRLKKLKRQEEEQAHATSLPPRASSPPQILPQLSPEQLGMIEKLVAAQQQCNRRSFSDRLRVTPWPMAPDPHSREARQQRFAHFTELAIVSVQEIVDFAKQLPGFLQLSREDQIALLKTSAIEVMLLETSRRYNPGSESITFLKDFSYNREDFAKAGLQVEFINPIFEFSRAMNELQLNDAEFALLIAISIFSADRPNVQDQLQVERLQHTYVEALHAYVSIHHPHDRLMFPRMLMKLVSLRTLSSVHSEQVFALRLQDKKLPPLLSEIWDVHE
How it was run: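 HepG2 cells were transiently transfected with multiplexed reporter units driven by chimeric LXRa–GAL4 fusion proteins, then dosed for 24 h. Reporter mRNA was quantified by RT-PCR, fluorescent labelling and capillary electrophoresis; gain of signal fitted against DMSO baseline.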

[9] = ATG_M_06_TRANS: Attagene TRANS-FACTORIAL HepG2 Assay for M06 Transcription Factor (Internal Marker) (AID 2282983); settings: HepG2 Attagene TRANS M06 internal marker reporter;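 note: reporter transcript level by RT-PCR then capillary electrophoresis fluorescence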
How it was run: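 HepG2 cells transiently transfected with multiplexed GAL4-UAS reporter transcription units; after 24 h compound exposure, reporter mRNA measured by RT-PCR, FAM-labelled primer extension, HpaI digestion and capillary electrophoresis. Gain-of-signal fitted versus DMSO baseline; background control readout.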

[10] = molecular target: Nuclear receptor subfamily 4 group A member 2 (Homo sapiens) (UniProt P43354); assay: ATG_NURR1_TRANS: Attagene TRANS-FACTORIAL HepG2 Assay for human Nuclear Receptor Related Protein 1 (NURR1) (AID 2282985); settings: HepG2 Attagene TRANS reporter, mRNA readout
Chain of Nuclear receptor subfamily 4 group A member 2 (Homo sapiens) (P43354 whole entry, looked up): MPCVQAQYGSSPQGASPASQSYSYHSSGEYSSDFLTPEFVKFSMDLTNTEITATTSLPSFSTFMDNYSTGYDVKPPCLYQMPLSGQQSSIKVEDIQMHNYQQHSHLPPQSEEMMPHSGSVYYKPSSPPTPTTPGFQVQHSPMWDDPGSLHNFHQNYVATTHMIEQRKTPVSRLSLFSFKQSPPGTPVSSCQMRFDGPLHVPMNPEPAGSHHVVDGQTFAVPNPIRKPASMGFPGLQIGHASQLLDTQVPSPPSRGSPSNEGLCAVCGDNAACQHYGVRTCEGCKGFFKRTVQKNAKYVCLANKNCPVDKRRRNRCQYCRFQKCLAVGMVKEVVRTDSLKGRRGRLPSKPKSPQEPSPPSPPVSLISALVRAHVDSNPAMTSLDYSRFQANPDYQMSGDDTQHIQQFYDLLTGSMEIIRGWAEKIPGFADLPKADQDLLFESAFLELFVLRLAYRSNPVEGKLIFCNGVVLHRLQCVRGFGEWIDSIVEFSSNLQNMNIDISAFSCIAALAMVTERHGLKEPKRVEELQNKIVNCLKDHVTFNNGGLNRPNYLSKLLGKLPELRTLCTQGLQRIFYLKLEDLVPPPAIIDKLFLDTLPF
How it was run: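 Cells: HepG2, transiently transfected. Exposure: 24 h. Detection: fluorescence of labelled RT-PCR products separated by capillary electrophoresis; upward fit versus DMSO.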

[11] = molecular target: Transcriptional activator Myb (Homo sapiens) (UniProt P10242); assay: ATG_Myb_CIS: Attagene CIS-FACTORIAL HepG2 Assay for human Myeloblastosis (Myb) Proto-Oncogene Transcription Factor (AID 2282986; active = hit-call score of the fitted dose curve at least 0.9, where 1 is the maximum; inactive = score below 0.9); settings: HepG2 Attagene CIS-FACTORIAL Myb reporter transcription; actives raise or lower the signal
How it was run: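 Reporter mRNA is quantified by RT-PCR and capillary electrophoresis 24 h after dosing HepG2 cells transfected with cis-regulated reporter units, which track endogenous transcription factor activity. Gain and loss of signal are fitted versus DMSO baseline.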

[12] = molecular target: Steroid hormone receptor ERR1 (Homo sapiens) (UniProt P11474); assay: ATG_ERRa_TRANS: Attagene TRANS-FACTORIAL HepG2 Assay for human Estrogen-Related Receptor alpha (ERRa) (AID 2282971); settings: HepG2 Attagene TRANS reporter, ERRa transactivation
How it was run: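 HepG2 cells transiently transfected with multiplexed GAL4-UAS reporter units reading chimeric ERRa-Gal4 activity; 24 h compound exposure. Reporter mRNA measured by RT-PCR, 6-FAM labelling, HpaI digest and capillary electrophoresis; gain of signal fitted versus DMSO baseline.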

[13] = molecular target: Androgen receptor (Homo sapiens) (UniProt P10275); assay: ATG_AR_TRANS: Attagene TRANS-FACTORIAL HepG2 Assay for human Androgen Receptor (AR) (AID 2282973); settings: HepG2 Attagene TRANS-FACTORIAL AR reporter transcription
How it was run: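 HepG2 cells transiently transfected with multiplexed GAL4-UAS reporter units and chimeric NR-Gal4 fusion; 24 h compound exposure. Reporter mRNA measured by RT-PCR, 6-FAM labelling, HpaI digestion and capillary electrophoresis; gain-of-signal fitted relative to DMSO baseline.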

[14] = molecular target: Estrogen-related receptor gamma (Homo sapiens) (UniProt P62508); assay: ATG_ERRg_TRANS: Attagene TRANS-FACTORIAL HepG2 Assay for human Estrogen-Related Receptor gamma (ERRg) (AID 2282977); settings: HepG2 Attagene TRANS reporter, ERRg transactivation;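 note: hits increase reporter signal over DMSO so potencies reflect activators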
Chain of Estrogen-related receptor gamma (Homo sapiens) (P62508 whole entry, looked up, the tested form may be a part): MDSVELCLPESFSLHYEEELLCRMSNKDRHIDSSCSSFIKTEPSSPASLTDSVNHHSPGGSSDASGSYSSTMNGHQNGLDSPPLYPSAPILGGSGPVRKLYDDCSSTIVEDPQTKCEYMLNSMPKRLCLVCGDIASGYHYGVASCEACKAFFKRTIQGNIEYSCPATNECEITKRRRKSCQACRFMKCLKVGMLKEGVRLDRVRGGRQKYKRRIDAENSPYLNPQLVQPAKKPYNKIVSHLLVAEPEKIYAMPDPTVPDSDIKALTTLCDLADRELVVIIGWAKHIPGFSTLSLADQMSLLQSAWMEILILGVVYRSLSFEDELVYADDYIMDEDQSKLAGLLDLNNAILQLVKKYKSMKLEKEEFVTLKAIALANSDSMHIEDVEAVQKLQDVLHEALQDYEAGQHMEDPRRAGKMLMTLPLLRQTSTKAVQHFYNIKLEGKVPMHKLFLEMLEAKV
How it was run: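 HepG2 cells transiently transfected with multiplexed GAL4-UAS reporter units and chimeric NR-Gal4 constructs were exposed to test chemicals for 24 h. Reporter mRNA was measured by RT-PCR, 6-FAM primer extension, HpaI digestion and capillary electrophoresis; gain-of-signal versus DMSO.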

[15] = molecular target: Bile acid receptor (Homo sapiens) (UniProt Q96RI1); assay: ATG_FXR_TRANS: Attagene TRANS-FACTORIAL HepG2 Assay for Farnesoid X Receptor (FXR) (AID 2282979); settings: HepG2 Attagene TRANS FXR-GAL4 reporter transcription;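 note: hits raise reporter mRNA above DMSO so AC50 marks FXR activation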
Chain of Bile acid receptor (Homo sapiens) (Q96RI1 whole entry, looked up, the tested form may be a part): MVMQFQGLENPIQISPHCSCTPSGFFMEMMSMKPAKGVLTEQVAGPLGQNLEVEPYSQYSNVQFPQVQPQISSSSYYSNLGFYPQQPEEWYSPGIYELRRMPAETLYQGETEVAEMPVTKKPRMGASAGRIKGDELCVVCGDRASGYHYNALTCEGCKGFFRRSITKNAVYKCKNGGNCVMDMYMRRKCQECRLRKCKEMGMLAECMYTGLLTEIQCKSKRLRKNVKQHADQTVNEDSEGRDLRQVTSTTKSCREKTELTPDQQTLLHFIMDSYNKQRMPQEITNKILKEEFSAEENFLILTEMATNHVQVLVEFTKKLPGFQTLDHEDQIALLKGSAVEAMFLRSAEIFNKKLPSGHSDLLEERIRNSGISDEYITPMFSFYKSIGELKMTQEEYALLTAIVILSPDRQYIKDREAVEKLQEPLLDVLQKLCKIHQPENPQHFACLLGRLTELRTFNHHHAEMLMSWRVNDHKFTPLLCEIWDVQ
How it was run: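 HepG2 cells transiently transfected with reporter constructs in which a chimeric FXR-GAL4 protein drives a GAL4-UAS reporter; 24 h compound exposure. Reporter mRNA measured by RT-PCR, FAM labelling, HpaI digestion and capillary electrophoresis; gain-of-signal versus DMSO.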

[16] = molecular target: Hepatocyte nuclear factor 4-alpha (Homo sapiens) (UniProt P41235); assay: ATG_HNF4a_TRANS: Attagene TRANS-FACTORIAL HepG2 Assay for human Hepatocyte Nuclear Factor 4 alpha (HNF4a) (AID 2282982); settings: HepG2 HNF4a transactivation reporter, mRNA readout
Chain of Hepatocyte nuclear factor 4-alpha (Homo sapiens) (P41235 whole entry, looked up): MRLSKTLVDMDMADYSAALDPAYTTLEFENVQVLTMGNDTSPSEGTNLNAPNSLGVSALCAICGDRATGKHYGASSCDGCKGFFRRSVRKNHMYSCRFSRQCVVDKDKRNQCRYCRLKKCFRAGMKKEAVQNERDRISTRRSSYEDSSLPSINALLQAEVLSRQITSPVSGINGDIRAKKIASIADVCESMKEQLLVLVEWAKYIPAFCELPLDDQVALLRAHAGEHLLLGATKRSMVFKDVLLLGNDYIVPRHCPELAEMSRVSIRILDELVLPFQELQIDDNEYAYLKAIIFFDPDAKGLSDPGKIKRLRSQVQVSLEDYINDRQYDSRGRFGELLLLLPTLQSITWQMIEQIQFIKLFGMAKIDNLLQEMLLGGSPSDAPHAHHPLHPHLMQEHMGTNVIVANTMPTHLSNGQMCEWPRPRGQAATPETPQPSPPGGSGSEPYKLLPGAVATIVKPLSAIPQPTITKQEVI
How it was run: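 Transfected HepG2 reporter cells are dosed for 24 h; reporter RNA is reverse-transcribed, amplified, fluorescently labelled and HpaI-digested before CE sizing. Positive-direction fit against DMSO.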

[17] = ATG_M_19_TRANS: Attagene TRANS-FACTORIAL HepG2 Assay for M19 Transcription Factor (Internal Marker) (AID 2282974); settings: HepG2 Attagene TRANS-FACTORIAL M19 internal marker reporter
How it was run: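 Background-control readout: after 24 h chemical exposure of transfected HepG2 carrying GAL4-driven reporter units, RNA was reverse-transcribed, amplified, fluorescently labeled and sized by capillary electrophoresis; gain-of-signal fit against DMSO.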

[18] = molecular target: Oxysterols receptor LXR-beta (Homo sapiens) (UniProt P55055); assay: ATG_LXRb_TRANS: Attagene TRANS-FACTORIAL HepG2 Assay for human Liver X Receptor beta (LXRb) (AID 2282981); settings: HepG2 Attagene TRANS GAL4-LXRb reporter, mRNA
Chain of Oxysterols receptor LXR-beta (Homo sapiens) (P55055 whole entry, looked up, the tested form may be a part): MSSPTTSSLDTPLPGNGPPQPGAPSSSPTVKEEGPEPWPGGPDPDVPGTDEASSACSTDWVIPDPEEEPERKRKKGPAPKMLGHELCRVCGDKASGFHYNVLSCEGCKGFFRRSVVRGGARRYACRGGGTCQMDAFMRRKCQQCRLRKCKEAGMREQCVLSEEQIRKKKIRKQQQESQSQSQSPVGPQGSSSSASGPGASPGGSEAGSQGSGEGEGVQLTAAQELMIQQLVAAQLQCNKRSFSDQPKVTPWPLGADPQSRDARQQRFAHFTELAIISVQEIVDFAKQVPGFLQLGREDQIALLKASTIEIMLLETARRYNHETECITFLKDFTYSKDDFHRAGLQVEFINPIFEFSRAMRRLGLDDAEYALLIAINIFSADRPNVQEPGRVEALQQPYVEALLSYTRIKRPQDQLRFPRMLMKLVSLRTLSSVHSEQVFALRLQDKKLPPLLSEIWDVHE
How it was run: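 Cells: HepG2, transiently transfected with GAL4-UAS reporter units plus LXRb-Gal4 fusion. Treatment: 24 h. Detection: reporter mRNA by RT-PCR, 6-FAM labelling, HpaI digestion, capillary electrophoresis.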

[19] = ATG_M_32_TRANS: Attagene TRANS-FACTORIAL HepG2 Assay for M32 Transcription Factor (Internal Marker) (AID 2282984); settings: HepG2 Attagene TRANS M32 internal marker reporter
How it was run: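 Using transiently transfected HepG2 cells exposed to test chemicals for 24 h, reporter transcripts are converted to labelled cDNA fragments and quantified by capillary electrophoresis. DMSO defines the activity baseline.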

Measured: AC50

O=c1[nH]c2ccccc2c(=O)o1
not listed: [12] | [13] | [14] | [15] | [16] | [17] | [18] | [19]
inactive: all other assays above

COP(=O)(CCC(=O)NCO)OC
not listed: [3] | [4] | [6] | [10] | [17] | [18] | [19]
inactive: all other assays above

NNC(N)=S
inactive: [1] | [2] | [5] | [17] | [6] | [7] | [15] | [18] | [9] | [11]

CCCCN(CCCC)N=O
inactive: [1] | [4] | [5] | [6] | [7] | [15] | [8] | [16] | [9] | [11]

Oc1ccccc1Br
inactive: [1] | [2] | [5] | [6] | [7] | [15] | [16] | [9] | [11]

CC(Cc1ccc(OCC(=O)O)cc1)NCC(O)c1csc(C(F)(F)F)n1 (configuration not stated)
inactive: [1] | [2] | [3] | [5] | [17] | [6] | [14] | [18] | [10] | [11]

CC(Cl)(Cl)C(=O)O
inactive: [1] | [2] | [4] | [5] | [7] | [9] | [19] | [10] | [11]

CC(C)(C)OOC(C)(C)C
inactive: [1] | [5] | [17] | [6] | [7] | [15] | [8] | [18] | [9] | [11]

CCOP(=S)(Oc1ccc([N+](=O)[O-])cc1)c1ccccc1 (configuration not stated)
active: [2] 6.46 µM | [4] 3.9 µM
inactive: [1] | [12] | [5] | [14] | [9] | [10] | [11]

ClC(Cl)(Cl)c1ccccc1
active: [4] 45.2 µM
inactive: [1] | [2] | [3] | [5] | [18] | [9] | [11]

FC(F)(F)C(F)(C(F)(F)F)C(F)(F)C(F)(F)CC1CO1 (configuration not stated)
not listed: [3] | [6] | [8] | [10] | [12] | [14] | [17]
inactive: all other assays above

CNC(=O)Oc1ccc(N(C)C)c(C)c1
not listed: [6] | [7] | [9] | [10] | [12] | [13] | [15]
inactive: all other assays above
